This excerpt belongs to a sample that is enriched for hits.
KDM5B inhibitor: blocks human KDM5B histone demethylase activity; Q9UGL1; KDM5B demethylase, FDH-coupled NADH fluorescence (FDH is formaldehyde dehydrogenase); Potency, µM (top dose mostly 57.7 µM), usual class: inhibitors; 220,000 tested, 2.6% active; AID 1347165; active = well fitted inhibition curve with a large enough effect; also: nearly all actives have a fitted effect of over 70% in size
Target sequence (Q9UGL1 whole entry, looked up): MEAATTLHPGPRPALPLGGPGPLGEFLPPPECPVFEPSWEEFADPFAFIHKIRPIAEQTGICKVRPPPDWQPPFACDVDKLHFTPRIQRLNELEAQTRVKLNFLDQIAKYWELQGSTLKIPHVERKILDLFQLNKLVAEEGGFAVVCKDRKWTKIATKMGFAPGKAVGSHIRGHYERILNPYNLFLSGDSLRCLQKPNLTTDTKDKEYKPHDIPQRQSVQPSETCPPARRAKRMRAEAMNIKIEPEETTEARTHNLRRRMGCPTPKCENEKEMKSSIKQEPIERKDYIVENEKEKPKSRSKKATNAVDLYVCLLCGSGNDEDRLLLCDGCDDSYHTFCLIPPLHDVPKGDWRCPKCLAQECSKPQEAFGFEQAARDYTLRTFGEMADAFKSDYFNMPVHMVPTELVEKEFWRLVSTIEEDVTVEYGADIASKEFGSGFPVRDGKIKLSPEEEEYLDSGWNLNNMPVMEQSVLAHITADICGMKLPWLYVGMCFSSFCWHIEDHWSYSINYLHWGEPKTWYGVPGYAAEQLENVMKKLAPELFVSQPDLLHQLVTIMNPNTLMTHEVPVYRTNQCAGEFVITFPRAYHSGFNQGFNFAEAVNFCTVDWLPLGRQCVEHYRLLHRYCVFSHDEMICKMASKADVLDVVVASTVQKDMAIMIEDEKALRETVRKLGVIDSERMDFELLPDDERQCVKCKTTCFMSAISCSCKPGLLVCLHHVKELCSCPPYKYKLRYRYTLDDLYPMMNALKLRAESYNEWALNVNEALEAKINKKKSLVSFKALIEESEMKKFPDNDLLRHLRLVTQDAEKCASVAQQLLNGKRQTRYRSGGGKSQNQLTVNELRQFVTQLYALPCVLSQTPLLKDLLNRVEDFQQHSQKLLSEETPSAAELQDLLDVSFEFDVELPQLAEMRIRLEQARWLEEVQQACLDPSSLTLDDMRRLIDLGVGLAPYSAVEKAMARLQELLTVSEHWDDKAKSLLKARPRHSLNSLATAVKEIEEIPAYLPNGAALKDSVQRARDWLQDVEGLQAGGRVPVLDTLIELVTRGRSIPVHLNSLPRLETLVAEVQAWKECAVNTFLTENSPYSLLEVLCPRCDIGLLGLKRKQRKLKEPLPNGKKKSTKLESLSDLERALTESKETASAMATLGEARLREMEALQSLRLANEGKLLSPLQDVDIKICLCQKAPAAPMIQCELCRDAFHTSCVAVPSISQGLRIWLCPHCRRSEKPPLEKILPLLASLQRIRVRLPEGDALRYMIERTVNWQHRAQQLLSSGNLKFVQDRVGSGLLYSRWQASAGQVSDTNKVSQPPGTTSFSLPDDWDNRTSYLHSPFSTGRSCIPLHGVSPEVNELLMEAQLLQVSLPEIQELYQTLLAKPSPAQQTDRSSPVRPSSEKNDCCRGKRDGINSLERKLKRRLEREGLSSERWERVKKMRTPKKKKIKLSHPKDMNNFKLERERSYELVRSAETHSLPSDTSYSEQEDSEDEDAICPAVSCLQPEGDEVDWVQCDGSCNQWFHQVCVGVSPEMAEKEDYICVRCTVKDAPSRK
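Coupled FDH/NAD⁺ fluorescence readout. KDM5BΔAP 200 nM final; compound titration, 10 min RT preincubation; substrate mix 12.5 µM H3K4me3, 25 µM 2-OG, 50 µM Fe(II), 100 µM ascorbate, 0.25 mM NAD⁺, 0.25 U/mL FDH; ΔRFU over 30 min.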
Of the large screens only hits and unclear results are named; the others gave an inactive call.

CCCS(=O)(=O)c1nc(S(=O)(=O)c2ccc(C)cc2)c(NCC)s1	none
Cc1noc2c(NCCN3CCOCC3)cc(-c3cccc(C(F)(F)F)c3)nc12	none
CC(=O)Nc1cccc(-c2cc3c(ccn3C)c(C(=O)NCc3cccnc3)n2)c1	none
Cc1ccoc1C(=O)N[C@@H]1CN(c2ncccn2)C[C@H]1CO	KDM5B inhibitor 25.1µM
COc1ccc(NC(=O)CCc2cc3ccccc3[nH]c2=O)cc1OC	none
CC1(C(=O)N2CCCC2)CCCc2cnc(Nc3ccccc3)nc21 (configuration not stated)	none
COc1ccc(C(=O)NCCc2c[nH]c3ccccc23)c(F)c1	none
Cc1noc2c(-c3cccnc3NCc3cnccn3)cc(-c3ccccc3)nc12	KDM5B inhibitor 32µM
Cc1ccc(NC(=O)c2c3c(nc4ccccc24)CCCC3)cc1Cl	none
Cc1ccc(C2=NC3(CCN(C(=O)Cc4ccc(F)cc4)CC3)ON2)cc1	none
COCCN1C(=O)CS(=O)C12CCN(C(=O)c1ccc3cc[nH]c3c1)CC2 (configuration not stated)	KDM5B inhibitor 18µM
COc1ccc(Nc2nc(Cl)nc(Nc3cccc([N+](=O)[O-])c3)n2)cc1	none
CCN(CC)C(=O)c1cn2ccnc(-c3ccc(C)cc3)c2n1	none
Cc1ccc2nc(C(=O)N[C@H](c3cnn(C)c3)C3CC(O)C3)cn2c1 (some centres not stated)	KDM5B inhibitor 31.6µM
O=C(COC(=O)COc1ccccc1F)Nc1ccc(Cl)cn1	none
COc1ccc(NC(=O)Cn2c(N(C)Cc3ccccc3)nc(C)cc2=O)cc1	none
COC(=O)c1cc(CNC(=O)C2Cc3ccccc3S2)ccc1OC (configuration not stated)	none
Cc1ccc(-c2cc3c(ccn3Cc3cccnc3)c(C3=CCOCC3)n2)cn1	KDM5B inhibitor 35µM
C[C@]1(CO)[C@H]2Cc3sc(NC(=O)c4ccco4)nc3[C@@H](CC(=O)NCc3ccccc3)[C@]2(C)CC[C@H]1O	none
Cc1noc2ncnc(N3CCN(Cc4ccc(F)c(F)c4)C(CCO)C3)c12 (configuration not stated)	none
Cc1nc2cc(NC(=O)C3CCCCC3)ccc2o1	none
CCCCCCn1c(NC)nc2c1c(=O)n(C)c(=O)n2C	none
O=C(Nc1ccc(NS(=O)(=O)c2ccc(F)cc2)cc1)c1cncn1-c1ccccc1	none
CC(=O)Nc1ccc(Cl)c(C(=O)N2CCC3(CCCN(C)C3=O)C2)c1 (configuration not stated)	none
COC(=O)CNC(=O)c1nc(-c2ccc(Cl)cc2)c2ccccn12	KDM5B inhibitor 20µM
Cc1ccc(CNC(=O)C2CCCC2)cc1	none
COc1ccc(Nc2nccc3c(=O)cc(N4CCOCC4)oc23)cn1	KDM5B inhibitor 31.6µM
Cc1noc(C)c1CN1CCNc2cc(Nc3ccccc3)ncc2C1	none
COc1ccc(-c2nnc3ccc(N4CCC(c5ccccc5)CC4)nn23)nc1	KDM5B inhibitor 35µM
COc1ccc(S(=O)(=O)Nc2nc3ccccc3nc2Nc2ccc(Br)cc2)cc1	none
Clc1ccc(-c2cnc(CSc3n[nH]c(-c4ccccc4)n3)o2)cc1	none
CCO[C@H]1CN(C(=O)c2nc3ccccc3[nH]c2=O)C[C@@H]1O	KDM5B inhibitor 25µM
COc1ccc(NC(C)=O)cc1NC(=O)/C=C/c1ccc2ccccc2n1	none
CC(=O)N1CCC(N2CC[C@H](c3nc4ccc(F)cc4[nH]3)C2)CC1	none
Cn1c(=O)[nH]c(=O)c2c1nc(N1CCN(Cc3ccccc3F)CC1)n2Cc1ccccc1F	none
CCN(Cc1cc2cc(C)ccc2[nH]c1=O)C(=O)c1ccc(C)cc1	none
COCCNC(=O)CN(C)C(=O)c1cc(-c2ccc(Cl)cc2)nc2ccccc12	none
CCOc1ccc2nc(SCCNCCO)sc2c1	none
O=C(COCC1CCCO1)N1CCc2onc(-c3ccc4c(c3)OCO4)c2C1 (configuration not stated)	KDM5B inhibitor 22µM
CC(=O)NC1CCCc2c1[nH]c1ccc(Cl)cc21 (configuration not stated)	none
COc1cc(C#N)ccc1OC(=O)c1oc2ccccc2c1C	none
COCCOc1ncccc1-c1noc([C@@H]2CCCN2C2CCN(C)CC2)n1	none
Cc1ccc(SCCNC(=O)CC2C=CCC2)cc1C (configuration not stated)	none
O=C(NC1CC1)c1cc(-c2ccccc2F)cc2c1OCCN2Cc1cccnc1	KDM5B inhibitor 32µM
FC(F)(F)c1cc(Nc2cnc3ccc(N4CCOCC4)nn23)ccc1Cl	KDM5B inhibitor 32µM
Cc1ccc(-c2csc(Nc3cc(C)ccc3C)n2)cc1	none
O=C(COc1ccccc1Cl)NC1CCCN(c2ncccn2)C1 (configuration not stated)	none
O=C(/C=C/c1ccc[nH]1)c1ccc(I)cc1	none
CCC1Oc2ccc(NC(=O)COC)cc2CN(Cc2ccc(Cl)cc2)C1=O (configuration not stated)	none
CN(C)C[C@@H]1CN(C)C[C@H]1NS(=O)(=O)c1ccc(Cl)cc1	none
O=C(O)c1ccc(/C=C/c2nc3cc(Cl)ccc3s2)cc1	none
COc1cccc(Nc2nc(N)c(C(=O)c3ccc(OC)c(OC)c3OC)s2)c1	none
COc1cccc(NC(=O)CSc2nc3ccccc3nc2Cc2ccccc2OC)c1	none
Cc1cc(C(=O)N2CCN(S(=O)(=O)c3cc(Cl)ccc3Cl)CC2)c(C)n1Cc1ccco1	none
Cc1ccnc(NC(=O)c2cc(-c3ccncc3)nc3ccccc23)c1	none
COc1cc(NC(=O)c2nc3ccccc3nc2N2CCCCC2)cc(OC)c1OC	none
CCOc1cc(C#N)ccc1OC(=O)c1ccccc1OC	none
COc1ccc(-c2cc(N3CCCC(NC(=O)c4cccc(OC)c4OC)C3)n[nH]2)cc1 (configuration not stated)	none
Cc1cn2nc(C(=O)NC(C)c3ccc(F)cc3)cc2c(N2CCCC2)n1 (configuration not stated)	none
O=C(Nc1ccc2c(N3CCCCC3)ncnc2c1)C1CCC1	none
CCC(C)(C#N)NC(=O)c1ccc2c(c1)CCC2 (configuration not stated)	none
C[S+](=O)([O-])c1ccc(-c2nc(C(=O)NCc3ccc(F)cc3)n3ccccc23)cc1	KDM5B inhibitor 89µM
C[C@@H]1CN(C(=O)c2ccnc(-c3nnc4ccc(Nc5ccccc5)nn34)c2)C[C@H](C)O1	none
Cc1cccc(-c2nccc3c(=O)cc(N4CCN(C)CC4)oc23)c1	KDM5B inhibitor 35µM
Cc1ccc(C2SCCN2C(=O)c2cc3ccccc3oc2=O)cc1 (configuration not stated)	none
O=C(COc1ccccc1Cl)N1CCCC(O)(CN2CCCC2)C1 (configuration not stated)	none
CCc1ccc(C(=O)NCc2ccco2)o1	none
COCCN1C(=O)C(=O)/C(=C(/O)c2ccc(OC)c(C)c2)C1c1ccc(OC)c(OC)c1 (configuration not stated)	none
Cc1cc(C(=O)CCC(=O)O)c(C)s1	none
O=C(C1CC1)N1CCC(Oc2cnc3c(ccn3-c3cncnc3)c2)CC1	none
COc1ccc(NCc2ccco2)cc1	none
COc1cccc(-c2cn3c(n2)N(C(=O)C2CCC2)CCC3)c1	none
O=C(NCCNc1ncccc1C(F)(F)F)Nc1ccc(F)cc1F	none
Cc1ccc(C)c(N2CCN(C(=O)c3cc4n(n3)CC(c3ccc(Cl)cc3)OC4)CC2)c1 (configuration not stated)	none
O=C(Cn1nnc2sc(-c3ccccc3)cc2c1=O)Nc1cccc(Cl)c1	none
Cc1cc(C(=O)OCC(=O)Nc2cc(F)ccc2F)c2ccccc2n1	none

Bioassay records (PubChem BioAssay)
